Hit rate of the full screen: of about 340,000 compounds, about 3,300 (0.97%) were called active. Another 9% or so got no clear call; they are omitted. Calls come from the whole dose curve; as a rule, active = well fitted inhibition curve with a large enough effect; inconclusive = small, poorly fitted or top-dose-only effect, or effect the other way; inactive = flat fitted curve, though single readings scatter. Some of the results follow.
Potency is the fitted concentration of half-maximal effect.

The test in a line: qHTS Assay for Modulators of miRNAs and/or Inhibitors of miR-21. Note: nearly all actives have a fitted effect of over 55% in size. The settings on record: HeLa miR-21-FLuc reporter, luciferase luminescence, 48 h; actives lower the signal. In outline:
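Using DMEM plus 10% FBS, HeLa miR-21-FLuc cells are incubated with test compounds (final up to about 40uM) for 48 hours; firefly luciferase signal is then imaged following reagent-mediated lysis.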
In the case of `COc1ccc(Nc2oc(-c3ccc(OC)cc3)nc2C#N)cc1`, the Potency is 2.93 µM (active). Under `COc1cc(/C=N/OCC(=O)Nc2cc(C)cc(C)c2)ccc1OCc1ccc(Cl)cc1` stands 2.93 µM (active); under `Clc1ccc(-n2ncc3c(NCc4ccccn4)ncnc32)cc1`, 5.85 µM (active). Under `C/C(=N\Nc1ccc(Cl)c(C(=O)O)c1)c1ccccn1` stands 16.5 µM (active); under `O=S(=O)(Cc1cc(-c2ccccc2Cl)no1)c1ccccc1`, 5.21 µM (active). Under `C/C(=N\Nc1cccc(C(=O)O)c1)c1ccc(Cl)s1` stands 6.56 µM (active); under `C=CCn1c(SCC(N)=O)nnc1-c1cc2c(s1)CCC(CC)C2` (stereo unspecified), 13.1 µM (active). In the case of `C/C(N)=C(/C#N)C(=O)CSc1ccccc1F`, the Potency was 8.26 µM (active).

Turning to `COc1cccc(/C(N)=N/OC(=O)Cc2ccccc2[N+](=O)[O-])c1`, the Potency was 9.27 µM (active). For `COc1ccccc1NC(=O)Nc1nnc(C(C)C)s1`, the Potency is 14.7 µM (active). Under `O=C(N/N=C1\CCc2ccccc21)c1ccccc1Cl` stands 1.85 µM (active); under `Cc1cccc2nc(CSc3nc4ccccc4o3)cn12`, 18.5 µM (active); under `S=C(NCCc1ccccc1)NCCc1ccccc1`, 2.61 µM (active).

In the case of `COc1ccc(C(=O)OCCc2ccc(O)cc2)cc1`, the Potency is 6.56 µM (active). With `CCOc1ccc2cc(C#N)c(SCC(=O)N3CCOCC3)nc2c1` the figure was 1.17 µM (active); with `Cc1nc(NC(=S)NC(=O)c2cccs2)ccc1Br`, 14.7 µM (active).

Take `C/C(=N\NC(=O)COc1ccccc1F)c1cc2ccccc2o1`: the Potency was 8.26 µM (active). Under `Cc1ccccc1-c1nnc(CN2CCC(C)CC2)o1` stands 14.7 µM (active); under `CC(=O)OCC(=O)Nc1ccc(N=Nc2ccccc2)cc1`, 1.31 µM (active).

As to `CCSc1nnc2ccc(-c3ccc(C)cc3)nn12`, the Potency is 16.5 µM (active). Under `Clc1ccc(OCCSc2ncccn2)cc1` stands 3.69 µM (active); under `O=C(CN1c2ccc(Br)cc2-c2ccccc2S1(=O)=O)N1CCCCC1`, 7.36 µM (active); under `COc1ccc(NC(=O)c2cc(F)cc(F)c2)cc1Cl`, 9.27 µM (active). Under `O=C(OCc1nc2ccccc2s1)c1ccco1` stands 7.36 µM (active); under `CCOc1cc(-c2nc3ccccc3s2)ccc1O`, 9.27 µM (active); under `Cc1cc(C=C2C(=O)c3ccccc3C2=O)c(C)n1C`, 18.5 µM (active). Under `Cc1ccc2nc(-c3ccc(NC(=O)COc4ccccc4C(C)(C)C)cc3)sc2c1` stands 6.56 µM (active); under `COC(=O)c1ccc(NN=Nc2ccc(C)cc2)cc1`, 2.07 µM (active).

On to `O=C(Nc1ncccc1Cl)c1cc2ccccc2o1`, for which the Potency is 0.656 µM (active). Under `CCc1cccc(C)c1NC(=O)Cn1nc(C)n2cccc2c1=O` stands 4.65 µM (active); under `COc1cc(/C=C/c2nc3ccccc3s2)cc(OC)c1O`, 13.1 µM (active); under `CCOc1ccc(/C=N/Nc2ccccn2)cc1OC`, 5.21 µM (active). Under `O=[N+]([O-])c1cc(/C=N/O)ccc1Oc1ccccc1Cl` stands 16.5 µM (active). With `O=C(Nc1nnc(S(=O)(=O)N2CCCC2)s1)c1ccc(F)cc1`, the Potency is 3.69 µM (active). With `Cn1c2ccccc2c(=O)c2ccc(-c3ccc4c(c3)OCO4)cc21` the figure was 1.04 µM (active). With `O/N=C/c1ccnc(SCc2ccccc2)n1` the figure was 10.4 µM (active); with `Cc1cccnc1Nc1nc(-c2ccc(O)cc2)cs1`, 3.29 µM (active). Under `Cc1ccccc1-c1nnc(Cc2ccccc2)o1` stands 4.14 µM (active); under `O=C(COc1ccc2ccccc2c1Br)NC(=S)Nc1cccc(CO)c1`, 20.7 µM (active); under `COc1cc(SC)ccc1C(=O)Nc1ncc(Cl)cc1Cl`, 1.85 µM (active).

For `CCN1CCN(c2ccc(NC(=O)c3ccccc3F)cc2Cl)CC1`, the Potency was 2.93 µM (active).

For the compound `COc1ccc(NC(=S)NC(=O)c2ccc(Br)o2)cc1`, the Potency was 3.29 µM (active). Under `Cc1ccc2c(C)c(C(=O)N3CCCC(C(N)=O)C3)oc2c1C` (stereo unspecified) stands 13.1 µM (active). In the case of `O=C(COc1ccccc1[N+](=O)[O-])Nc1cccnc1`, the Potency was 8.26 µM (active). Turning to `O=C(CSc1ccc(F)cc1)Nc1ccc(C2SCCS2)cc1`, the Potency is 11.7 µM (active).

On to `COc1ccccc1OCCCOc1ccc(C)cc1Br`, for which the Potency is 14.7 µM (active). With `COc1ccccc1/C=C/C=N/NC(=O)c1cccs1` the figure was 3.69 µM (active). Under `Cc1cc(-c2ccc(Br)cc2)n[nH]1` stands 13.1 µM (active); under `Cc1ccc(Cl)c(OCC(=O)N2CCc3ccccc3C2)c1`, 14.7 µM (active). With `Cc1cc(C)n2ncc(C(=O)NCCc3ccccc3)c2n1` the figure was 18.5 µM (active).

On to `Cc1nc2ccccc2c(=O)n1/N=C/c1ccccc1Cl`, for which the Potency is 6.56 µM (active).

Take `CC/C(=N\NC(=O)c1c[nH]c2ccccc12)c1cccs1`: the Potency was 2.93 µM (active). With `c1ccc(CCc2nc3ccccc3[nH]2)cc1` the figure was 9.27 µM (active). Under `CCOc1ccc(-c2cn3nc(CC(C)C)sc3n2)cc1` stands 2.93 µM (active); under `Cc1cc(C(=O)N/N=C/c2ccccc2)c(C)o1`, 6.56 µM (active). Under `Cc1c(Cl)cccc1NC(=O)c1noc2c1CCCC2` stands 7.36 µM (active); under `CCc1ccc(C(=O)CCC2CCCCC2=O)cc1` (stereo unspecified), 16.5 µM (active); under `O=C(O)c1cc(N/N=C/c2cccs2)ccc1Cl`, 1.85 µM (active).

As for `O=c1[nH]c(COc2ccc(Cl)cc2Br)nc2ccccc12`, the Potency was 3.29 µM (active). With `CCCOc1ccc(-c2csc(N)n2)cc1[N+](=O)[O-]` the figure was 5.21 µM (active). Under `FC(F)(F)c1ccc(NCc2ccccn2)nc1` stands 13.1 µM (active). Turning to `CC(=O)N1c2ccccc2Oc2cc3ccccc3cc21`, the Potency is 9.27 µM (active). With `Fc1ccccc1NC(=S)N/N=C/c1ccccc1Br` the figure was 4.65 µM (active); with `O=C(N/N=C/c1cn(-c2ccccc2)nc1-c1cc2ccccc2o1)c1ccccc1Br`, 0.927 µM (active); with `O=C(N/N=C1/CC2C=CCC12)c1ccco1` (stereo unspecified), 5.21 µM (active). With `CC1C2CC(C/C2=N/NC(=O)c2cccs2)C1(C)C` (stereo unspecified) the figure was 5.21 µM (active); with `O=C(NC(=S)Nc1ccc(Br)cn1)c1cccs1`, 0.521 µM (active); with `CCn1ncc(/C=C/C(=O)c2ccccc2)c1C`, 5.21 µM (active).

`CC(=O)c1ccc(Oc2ncnc3c2oc2ccccc23)cc1`: the Potency was 0.927 µM (active). Under `O=C(NN=C1CCCC1)c1cccs1` stands 1.65 µM (active); under `CCc1ccccc1OCC(=O)Nc1ccc2c(c1)OCCO2`, 5.21 µM (active).

Source of the values: PubChem BioAssay AID2289 (National Center for Advancing Translational Sciences (NCATS), 2010).
